Screens (PubChem)
Most compounds without a hit are left out; they make up all but 1.1% or so of the library.
NPSR antagonist: qHTS Assay for Antagonists of the Neuropeptide S Receptor: cAMP Signal Transduction; Q6W5P4; CHO-NPSR cells, cAMP TR-FRET, antagonist mode; Potency, µM (titrated, usually from 38.3 µM), for inactives: at the top dose activity change, negative = inhibition, most hits filed as inhibitors; 220,000 compounds, 1% hits; AID 1461, 2008; also: potency is read from the fitted curve at half-maximal effect; % is scaled to controls: 0 for no effect and ±100 for the full control effect; nearly all actives have a fitted effect of over 50% in size
Target sequence (Q6W5P4 whole entry, looked up): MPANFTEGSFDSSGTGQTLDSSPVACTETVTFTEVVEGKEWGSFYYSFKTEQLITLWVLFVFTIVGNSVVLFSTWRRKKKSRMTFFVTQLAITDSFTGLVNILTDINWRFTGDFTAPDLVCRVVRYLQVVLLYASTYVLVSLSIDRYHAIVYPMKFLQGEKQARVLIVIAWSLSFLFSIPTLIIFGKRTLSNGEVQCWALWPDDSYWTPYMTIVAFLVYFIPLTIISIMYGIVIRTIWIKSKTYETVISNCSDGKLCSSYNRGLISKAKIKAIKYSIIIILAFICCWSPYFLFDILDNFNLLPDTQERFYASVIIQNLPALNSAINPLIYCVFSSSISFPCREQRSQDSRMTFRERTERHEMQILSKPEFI
HttQ103 aggreg: qHTS Multiplex Assay to Identify Dual Action Probes in a Cell Model of Huntington: Aggregate Formation (GFP); 220,000 compounds, 1.1% hits; AID 1688, 2009; PC12 HttQ103-GFP aggregates, Acumen cytometry, 40 h; Potency, µM (titrated, usually from 46.1 µM), inactives show at the highest dose activity change, negative = inhibition, most hits filed as inhibitors; also: potency is read from the fitted curve at half-maximal effect; % is scaled to controls: 0 for no effect and ±100 for the full control effect; nearly all actives have a fitted effect of over 60% in size
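Compounds (qHTS titration) were added to PC12 cells expressing an ecdysone-driven HTT exon 1 Q103–GFP fusion after induction with 100 nM tebufenozide. Aggregate formation was measured as GFP objects in cell lysates.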
CBFb-RUNX1 inh: qHTS Assay for Compounds Blocking the Interaction Between CBF-beta and RUNX1 for the Treatment of Acute Myeloid Leukemia; Runt-related transcription factor 1 (Homo sapiens) + Core-binding factor subunit beta …; Potency, µM (highest dose often 59.8 µM), for the others: top-dose activity, negative = inhibition, usual class: inhibitors; AID 1477, 2009; AlphaScreen CBFb-His/RUNX1-biotin binding, biochemical; 230,000 tested, under 10 active; also: % of control where 0% means no effect
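CBF-beta (His) and RUNX1 (biotin), 30 nM each; 20 min preassociation; + compound, 15 min; + beads 50 ng each (Ni, streptavidin), 90 min; RT; AlphaScreen read.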
HTT cytoprotect: qHTS Multiplex Assay to Identify Dual Action Probes in a Cell Model of Huntington: Cytoprotection (ATP); PC12 HTT-Q103 induced, cytoprotection, ATP luminescence, 40 h; Potency, µM (doses to about 56.4 µM), inactives show cytoprotection (ATP increase), most hits filed as activators; 230,000 compounds, 0.14% hits; also: potency is read from the fitted curve at half-maximal effect; % of control where 0% means no effect; nearly all actives have a fitted effect of over 45% in size
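PC12 cells stably carrying ecdysone-inducible Htt exon 1 (Q103)–GFP were induced with 100 nM tebufenozide (final) alongside library compounds in a dose series. Cytoprotection was scored as retained ATP by ATPlite luminescence.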
MBNL1 CUG block: qHTS Assay for Inhibitors of MBNL1-poly(CUG) RNA binding; Muscleblind-like protein 1 (Homo sapiens), Q9NR56; TR-FRET MBNL1-His/biotin-(CUG)12 binding, 665/545 ratio; Potency, µM (series often up to 57.5 µM), for inactives: at the highest dose activity change, negative = inhibition, most hits filed as inhibitors; 280,000 compounds, 0.036% hits; active = well fitted inhibition curve with a large enough effect in the signal ratio, with a control signal flat, not every such curve was filed as active; inconclusive = small, poorly fitted or top-dose-only effect, or effect the other way, or a change in a side signal; inactive = no such curve, though single readings can be large or run the other way; the % refers to the signal ratio; also: potency is read from the fitted curve at half-maximal effect; % is scaled to controls: 0 for no effect and ±100 for the full control effect
Target sequence (Q9NR56 whole entry, looked up): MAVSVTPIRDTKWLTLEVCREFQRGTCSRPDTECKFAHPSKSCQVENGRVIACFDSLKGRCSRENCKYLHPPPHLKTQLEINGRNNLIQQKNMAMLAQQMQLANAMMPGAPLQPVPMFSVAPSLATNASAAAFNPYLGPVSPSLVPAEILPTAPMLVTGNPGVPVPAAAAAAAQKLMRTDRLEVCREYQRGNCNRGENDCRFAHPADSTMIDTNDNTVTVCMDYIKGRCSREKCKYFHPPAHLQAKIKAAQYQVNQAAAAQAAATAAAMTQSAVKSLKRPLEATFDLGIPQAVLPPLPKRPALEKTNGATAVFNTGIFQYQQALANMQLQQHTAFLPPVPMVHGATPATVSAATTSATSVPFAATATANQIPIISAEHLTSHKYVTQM
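His-tagged MBNL1 binding to biotinylated (CUG)12 RNA was measured by TR-FRET using terbium anti-His antibody (0.055 ng/ul final) and streptavidin-XL665 (5 nM final). Compounds were titrated 92 nM to 58 uM; 60 min at room temperature.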
Lamin A splicing: qHTS Assay for Modulators of Lamin A Splicing; HeLa LMNA splicing GFP/RFP minigene ratio, 48 h; Potency, µM (top dose mostly 46.1 µM), for inactives: at the top dose ratio change, negative = inhibition, usual class: inhibitors; 200,000 compounds, 0.01% hits; AID 1487, 2009; active = well fitted inhibition curve with a large enough effect in the signal ratio, with a control signal flat, not every such curve was filed as active; inconclusive = small, poorly fitted or top-dose-only effect, or effect the other way, or a change in a side signal; the % refers to the signal ratio; also: potency is read from the fitted curve at half-maximal effect; % is scaled to controls: 0 for no effect and ±100 for the full control effect
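S3 HeLa cells stably expressing lamin A-EGFP splicing minigene plus DsRed2, 600 cells/well, 48 h compound exposure at 37C. Laser-scanning cytometry; analysed as GFP (500-530 nm)/RFP (575-640 nm) total intensity ratio; 0.5% DMSO vehicle.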
Active calls of the source: *; [ ] = another dose, or the depositor's remark. Unless noted, calls follow the shape of the dose curve; as a rule, active = well fitted curve in the direction sought with a large enough effect; inconclusive = small, poorly fitted or top-dose-only effect, or another doubt; inactive = no such curve, though single readings can be large; an effect the other way counts as inactive or inconclusive.

For Cc1cccc(NC(=S)NCCc2c[nH]c3ccccc23)c1 the results were NPSR antagonist -24%, HttQ103 aggreg 11µM*, CBFb-RUNX1 inh -3%, HTT cytoprotect 9%[10 µM] and Lamin A splicing -7%.
`O=C(NCCc1c[nH]c2ccccc12)C(=O)NCC(c1cccnc1)N1CCN(c2ccccc2)CC1` (configuration not stated) gave NPSR antagonist 2%, HttQ103 aggreg 3.5µM*, CBFb-RUNX1 inh 1%[2.36 µM], MBNL1 CUG block 6% and Lamin A splicing inconclusive.
`CN(C1CCCCC1)S(=O)(=O)c1ccc(NC(=O)c2ccc(Br)o2)cc1` gave NPSR antagonist -25%[46.1 µM], HttQ103 aggreg 22µM*, CBFb-RUNX1 inh -23%, HTT cytoprotect 1%[10 µM], MBNL1 CUG block inconclusive and Lamin A splicing inconclusive.
`CS(=O)(=O)c1nc(-c2cccs2)cc(C(F)(F)F)n1` gave NPSR antagonist 3.2µM*, HttQ103 aggreg 7.1µM*, CBFb-RUNX1 inh 2%, HTT cytoprotect -99%, MBNL1 CUG block 30% and Lamin A splicing inconclusive.
CCOC(=O)/C(=C\c1cccnc1)C(=O)c1cc(C(C)=O)c(Nc2ccccc2)s1 was read as NPSR antagonist 3.2µM*, HttQ103 aggreg inconclusive, CBFb-RUNX1 inh -3%, HTT cytoprotect -35%, MBNL1 CUG block inconclusive and Lamin A splicing inconclusive.
`CSc1cccc(NC(=O)C2CCN(S(=O)(=O)c3ccc4c(c3)CCCN4C(=O)C3CCC3)CC2)c1` gave Lamin A splicing -8%[46 µM].
For CC1CCC(C(C)C)C(OC(=O)C2=C3c4ccccc4S(=O)(=O)N3CC2)C1 (configuration not stated) the results were NPSR antagonist 10µM*, HttQ103 aggreg -9%, CBFb-RUNX1 inh 5%, HTT cytoprotect 13%[1.9 µM], MBNL1 CUG block -3% and Lamin A splicing -6%.
Screening COc1ccc(C2C(=O)c3ccccc3C2=O)cc1 returned NPSR antagonist -50%, HttQ103 aggreg 15%, CBFb-RUNX1 inh 6%, HTT cytoprotect 0%, MBNL1 CUG block 20% and Lamin A splicing inconclusive.
For CCOC(=O)c1c(C)nc2ccccn12 the results were NPSR antagonist 11%[7.67 µM], HttQ103 aggreg -23%, CBFb-RUNX1 inh 3%, HTT cytoprotect 4%, MBNL1 CUG block 0% and Lamin A splicing 6%.
CCCCCCNc1nc(NCc2ccco2)nc(OCC)n1 was read as NPSR antagonist inconclusive, HttQ103 aggreg 10µM*, CBFb-RUNX1 inh 2%, HTT cytoprotect -59%, MBNL1 CUG block -10% and Lamin A splicing 0%.
Cc1cccc(OCCSc2nc3ccc(NC(=O)c4cccs4)cc3s2)c1 was read as Lamin A splicing 4%[46 µM].
For CCc1ccc2c(c1)C1(NN=C(c3ccc(C)cc3)S1)C(=O)N2 (configuration not stated) the results were NPSR antagonist 1%, HttQ103 aggreg 22µM*, CBFb-RUNX1 inh -23%, HTT cytoprotect 15%[10 µM], MBNL1 CUG block inconclusive and Lamin A splicing inconclusive.
For CCc1cccc2c(-c3ccccc3)c3c(nc12)OCC3 the results were CBFb-RUNX1 inh 8% and HTT cytoprotect -60%.
COc1ccc(N2CCN(c3ccc(NC(=O)C4CCCCC4)cc3C#N)CC2)cc1 was read as NPSR antagonist -9%[46.1 µM], HttQ103 aggreg -2%, CBFb-RUNX1 inh 7%, HTT cytoprotect -19%, MBNL1 CUG block 7% and Lamin A splicing 2%.
Screening CN(C)CCNC(=O)c1ccc(-n2c(-c3ccccc3)cc3c2CCCC3)cc1 returned Lamin A splicing 2%[46 µM].
Screening CCOc1ccccc1-c1nnc2n1N=C(c1cccc(OC)c1)CS2 returned CBFb-RUNX1 inh 5%.
For Cc1c(O)c2c3c(cccc3c1O)C(=O)N(c1ccccc1)C2=O the results were NPSR antagonist -29%, HttQ103 aggreg 20µM*, CBFb-RUNX1 inh 7%, MBNL1 CUG block 47%[11.5 µM] and Lamin A splicing inconclusive.
For O=C(c1cncc(Br)c1)N1CCc2ccccc2C1 the results were NPSR antagonist 3%[46.1 µM], HttQ103 aggreg 10µM*, CBFb-RUNX1 inh -3%, HTT cytoprotect 14%[10 µM], MBNL1 CUG block -12% and Lamin A splicing 5%.
For NCC(O)COc1cccc2ccccc12 (configuration not stated) the results were CBFb-RUNX1 inh 12% and HTT cytoprotect -5%.
`COCCOc1nc2c(c(=O)n(C)c(=O)n2C)n1Cc1cccc(OC)c1` gave NPSR antagonist -5%[46.1 µM], HttQ103 aggreg 8.9µM*, CBFb-RUNX1 inh -1%, HTT cytoprotect 10%, MBNL1 CUG block -4% and Lamin A splicing inconclusive.
`C[N+]1(Cc2ccccc2)CCC(C(=O)OCC2CCCC2)CC1` (configuration not stated) gave CBFb-RUNX1 inh 23% and HTT cytoprotect -13%.
Screening COc1ccc(-n2cnnc2SCC(=O)N2CCN(c3ccccc3)CC2)cc1 returned NPSR antagonist -9%[46.1 µM], HttQ103 aggreg 14%, CBFb-RUNX1 inh 4%, HTT cytoprotect -15%, MBNL1 CUG block -7% and Lamin A splicing -5%.
`O=C(NC1CCS(=O)(=O)C1)/C(=C\c1ccco1)NC(=O)c1ccccc1` (configuration not stated) gave NPSR antagonist 10%, HttQ103 aggreg -12%[9.22 µM], CBFb-RUNX1 inh 6%, HTT cytoprotect -4%[10 µM] and MBNL1 CUG block 3%.
O=C(OCc1nnc(-c2ccccc2)o1)c1cn(-c2ccccc2)nc1-c1ccccc1 was read as NPSR antagonist inconclusive, HttQ103 aggreg -16%, CBFb-RUNX1 inh 16%, HTT cytoprotect -14%[0.074 µM], MBNL1 CUG block 10% and Lamin A splicing inconclusive.
For O=C(NN1C(=O)/C(=C/c2ccc(O)c([N+](=O)[O-])c2)SC1=S)c1ccccc1Cl the results were NPSR antagonist 6.3µM*, HttQ103 aggreg -28%, CBFb-RUNX1 inh inconclusive, HTT cytoprotect 13% and MBNL1 CUG block inconclusive.
Screening CC[C@H](C)[C@H](NC(=O)[C@H](CC(=O)O)NC(=O)[C@H](CC(C)C)NC(=O)[C@H](NC(C)=O)C(c1ccccc1)c1ccccc1)C(=O)N[C@H](C(=O)N[C@@H](Cc1c[nH]c2ccccc12)C(=O)O)[C@@H](C)CC returned CBFb-RUNX1 inh 6%.
Screening Cc1noc(C)c1S(=O)(=O)NCCc1csc2nc(-c3ccc(Cl)cc3)nn12 returned Lamin A splicing -6%[46 µM].
